Laboratory results: PubChem BioAssay (EPA / NIEHS)
Records with an inconclusive call do not appear. Active and inactive are the calls of the source. The calls were made as follows: active = hit-call score of the fitted dose curve at least 0.9, where 1 is the maximum; inconclusive = response in the unintended direction; inactive = score below 0.9.

Key:
[1] = target: human Ephrin type-A Receptor 1 (EphA1), EPHA1 (gene 2041) (UniProt P21709); experiment: NVS_ENZ_hEphA1: NovaScreen (NVS) Enzymatic Assay for human Ephrin type-A Receptor 1 (EphA1) (AID 2283158);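 also: activity is signal loss versus DMSO meaning EphA1 kinase inhibition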
In short: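 Recombinant kinase, fluorescent substrate, mobility-shift separation, fluorescence read at 1 h. Single-point duplicates at 25 uM; hits (e.g., ≥30% inhibition) run singleton concentration-response, max 50 uM. DMSO = negative control/baseline.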

[2] = target: human Fibroblast Growth Factor Receptor 1 (FGFR1), FGFR1 (gene 2260) (UniProt P11362); experiment: NVS_ENZ_hFGFR1: NovaScreen (NVS) Enzymatic Assay for human Fibroblast Growth Factor Receptor 1 (FGFR1) (AID 2283159)
In short: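 Cell-free recombinant kinase with fluorescent substrate, product separated by electrophoretic mobility shift; read 1 hour after dosing, loss of signal relative to DMSO. Initial screen in duplicate at 25 uM, actives followed in concentration series.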

[3] = target: human FYN Proto-Oncogene, Src family Tyrosine Kinase (Fyn), FYN (gene 2534) (UniProt P06241); experiment: NVS_ENZ_hFyn: NovaScreen (NVS) Enzymatic Assay for human FYN Proto-Oncogene, Src family Tyrosine Kinase (Fyn) (AID 2283161)
In short: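 Recombinant enzyme with fluorescent substrate, product separated by electrophoretic mobility shift; read 1 h after dosing. Duplicate 25 uM single-point screen, actives retested in concentration series; loss of signal vs DMSO.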

[4] = target: Glycogen synthase kinase-3 beta (Homo sapiens) (UniProt P49841); experiment: NVS_ENZ_hGSK3b: NovaScreen (NVS) Enzymatic Assay for human Glycogen Synthase Kinase-3 beta (GSK3b) (AID 2283165)
In short: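 Recombinant enzyme with specific fluorescent substrate, 1 h, product separated by electrophoretic mobility shift. Primary duplicate screen at 25 uM; actives (e.g. 30% inhibition) followed in singleton concentration-response to 50 uM. Signal loss fitted versus DMSO.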

[5] = target: human IkappaB Kinase alpha (IKKa), CHUK (gene 1147) (UniProt O15111); experiment: NVS_ENZ_hIKKa: NovaScreen (NVS) Enzymatic Assay for human IkappaB Kinase alpha (IKKa) (AID 2283167)
In short: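 Cell-free recombinant human IKKa with fluorescent substrate, product separated by electrophoretic mobility shift; read 1 hour after dosing. Primary screen duplicate at 25 uM, actives then concentration-response up to 50 uM; loss of signal relative to DMSO.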

[6] = target: human MET Proto-Oncogene, Receptor Tyrosine Kinase (MET), MET (gene 4233) (UniProt P08581); experiment: NVS_ENZ_hMet: NovaScreen (NVS) Enzymatic Assay for human MET Proto-Oncogene, Receptor Tyrosine Kinase (MET) (AID 2283180)
In short: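 Cell-free MET kinase assay using recombinant protein and fluorescent substrate, with mobility-shift separation; read 1 h after dosing. Primary duplicate at 25 uM; actives in singleton concentration-response to 50 uM maximum. Signal loss versus DMSO.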

[7] = target: human Ephrin type-A Receptor 2 (EphA2), EPHA2 (gene 1969) (UniProt P29317); experiment: NVS_ENZ_hEphA2: NovaScreen (NVS) Enzymatic Assay for human Ephrin type-A Receptor 2 (EphA2) (AID 2283155)
In short: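 Cell-free recombinant EphA2 kinase with specific substrate, 1 h, fluorescence with electrophoretic mobility-shift separation of substrate and product. Primary screen at 25 uM in duplicate; hits retested in singleton concentration-response up to 50 uM, referenced to DMSO.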

[8] = target: Histone deacetylase 3 (Homo sapiens) (UniProt O15379); experiment: NVS_ENZ_hHDAC3: NovaScreen (NVS) Enzymatic Assay for human Histone Deacetylase 3 (HDAC3) (AID 2283163)
In short: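 Recombinant human HDAC3 with fluorescent substrate, 1 h after dosing; product separated from substrate by electrophoretic mobility shift and read by fluorescence. Primary screen at 25 uM in duplicate; actives (e.g. ≥30% inhibition) retested in concentration-response up to 50 uM.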

[9] = target: Protein deacetylase HDAC6 (Homo sapiens) (UniProt Q9UBN7); experiment: NVS_ENZ_hHDAC6: NovaScreen (NVS) Enzymatic Assay for human Histone Deacetylase 6 (HDAC6) (AID 2283164)
In short: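 Recombinant human HDAC6 with fluorescent substrate, 1 h; product separated from substrate by electrophoretic mobility shift. Primary screen in duplicate at 25 uM; actives retested singly in concentration-response up to 50 uM, fitted relative to DMSO.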

[10] = target: human MAP Kinase-Activated Protein Kinase 2 (MAPKAPK2), MAPKAPK2 (gene 9261) (UniProt P49137); experiment: NVS_ENZ_hMAPKAPK2: NovaScreen (NVS) Enzymatic Assay for human MAP Kinase-Activated Protein Kinase 2 (MAPKAPK2) (AID 2283178)
In short: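 Cell-free recombinant human MAPKAPK2 activity measured by fluorescence with electrophoretic mobility shift separation of substrate and product, 1 hr after dosing. Loss of signal versus DMSO; primary screen at 25 uM, concentration-response up to 50 uM.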

[11] = target: human Mitogen-Activated Protein Kinase 1 (MAPK 1), MAPK1 (gene 5594) (UniProt P28482); experiment: NVS_ENZ_hMAPK1: NovaScreen (NVS) Enzymatic Assay for human Mitogen-Activated Protein Kinase 1 (MAPK 1) (AID 2283175)
In short: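 Cell-free recombinant human MAPK1 enzymatic assay, fluorescence/electrophoretic mobility shift read at 1 h; loss of signal vs DMSO. Primary screen in duplicate at 25 uM; actives (e.g. ≥30% inhibition) run as concentration-response up to 50 uM.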

[12] = target: Mitogen-activated protein kinase 3 (Homo sapiens) (UniProt P27361); experiment: NVS_ENZ_hMAPK3: NovaScreen (NVS) Enzymatic Assay for human Mitogen-Activated Protein Kinase 3 (MAPK 3) (AID 2283177)
In short: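 Cell-free enzymatic assay with recombinant protein and specific substrate; fluorescence and electrophoretic mobility shift read-out 1 h after dosing. Primary screen duplicate at 25 uM; actives then run in concentration-response up to 50 uM, loss of signal versus DMSO.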

[13] = target: human Matrix Metalloproteinase-1 (MMP1), MMP1 (gene 4312) (UniProt P03956); experiment: NVS_ENZ_hMMP1: NovaScreen (NVS) Enzymatic Assay for human Matrix Metalloproteinase-1 (MMP1) (AID 2283181)
In short: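 Human MMP1 enzyme activity measured by fluorescence 1 h after dosing, cell-free, with a specific substrate. Screened in duplicate at 25 uM; hits (e.g. 30% inhibition) run in concentration-response up to 50 uM; loss of signal versus DMSO.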

[14] = target: human Janus Kinase 2 (Jak2), JAK2 (gene 3717) (UniProt O60674); experiment: NVS_ENZ_hJak2: NovaScreen (NVS) Enzymatic Assay for human Janus Kinase 2 (Jak2) (AID 2283169)
In short: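 Cell-free recombinant human JAK2 enzyme activity assay, fluorescence/electrophoretic mobility shift read 1 h after dosing. Screened in duplicate at 25 uM, then concentration-response up to 50 uM; activity as signal loss relative to DMSO.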

[15] = target: human c-Jun N-terminal Kinases (JNK2), MAPK9 (gene 5601) (UniProt P45984); experiment: NVS_ENZ_hJNK2: NovaScreen (NVS) Enzymatic Assay for human c-Jun N-terminal Kinases (JNK2) (AID 2283171)
In short: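 Cell-free recombinant human JNK2 activity assay; fluorescent substrate and product separated by electrophoretic mobility shift, read 1 h after dosing. Primary duplicate screen at 25 uM; actives run in concentration-response up to 50 uM, relative to DMSO.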

Sequence of human Janus Kinase 2 (Jak2), JAK2 (gene 3717) (O60674 whole entry, looked up): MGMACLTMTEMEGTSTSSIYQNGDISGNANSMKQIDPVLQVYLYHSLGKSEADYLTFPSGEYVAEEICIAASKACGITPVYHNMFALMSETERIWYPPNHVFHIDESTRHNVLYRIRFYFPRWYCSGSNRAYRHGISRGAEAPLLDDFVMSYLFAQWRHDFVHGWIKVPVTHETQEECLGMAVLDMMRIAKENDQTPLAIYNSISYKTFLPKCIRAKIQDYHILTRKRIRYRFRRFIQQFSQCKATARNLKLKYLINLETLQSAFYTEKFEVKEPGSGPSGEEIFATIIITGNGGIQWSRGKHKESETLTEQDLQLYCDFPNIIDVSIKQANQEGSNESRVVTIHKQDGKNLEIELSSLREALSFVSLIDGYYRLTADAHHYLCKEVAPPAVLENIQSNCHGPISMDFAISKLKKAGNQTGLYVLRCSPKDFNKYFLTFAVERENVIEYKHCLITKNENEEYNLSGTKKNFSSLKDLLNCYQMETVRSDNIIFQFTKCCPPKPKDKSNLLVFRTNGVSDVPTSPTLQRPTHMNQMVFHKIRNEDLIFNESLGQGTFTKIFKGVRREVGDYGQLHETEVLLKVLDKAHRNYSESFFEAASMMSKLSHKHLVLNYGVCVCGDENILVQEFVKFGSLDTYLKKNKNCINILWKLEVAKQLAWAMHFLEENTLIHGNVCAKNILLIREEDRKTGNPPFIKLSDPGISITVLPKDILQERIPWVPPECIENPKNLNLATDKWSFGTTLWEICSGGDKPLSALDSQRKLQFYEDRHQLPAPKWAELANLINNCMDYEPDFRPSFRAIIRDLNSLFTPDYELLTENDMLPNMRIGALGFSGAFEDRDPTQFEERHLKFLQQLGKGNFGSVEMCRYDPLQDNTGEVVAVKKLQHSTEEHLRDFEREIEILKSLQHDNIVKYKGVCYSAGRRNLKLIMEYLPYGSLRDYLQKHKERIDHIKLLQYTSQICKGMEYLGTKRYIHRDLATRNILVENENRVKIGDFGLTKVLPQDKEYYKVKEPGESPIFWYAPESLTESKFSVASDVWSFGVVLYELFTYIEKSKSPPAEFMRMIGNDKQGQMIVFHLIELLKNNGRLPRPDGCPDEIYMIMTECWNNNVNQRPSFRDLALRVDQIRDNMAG
Sequence of Glycogen synthase kinase-3 beta (Homo sapiens) (P49841 whole entry, looked up): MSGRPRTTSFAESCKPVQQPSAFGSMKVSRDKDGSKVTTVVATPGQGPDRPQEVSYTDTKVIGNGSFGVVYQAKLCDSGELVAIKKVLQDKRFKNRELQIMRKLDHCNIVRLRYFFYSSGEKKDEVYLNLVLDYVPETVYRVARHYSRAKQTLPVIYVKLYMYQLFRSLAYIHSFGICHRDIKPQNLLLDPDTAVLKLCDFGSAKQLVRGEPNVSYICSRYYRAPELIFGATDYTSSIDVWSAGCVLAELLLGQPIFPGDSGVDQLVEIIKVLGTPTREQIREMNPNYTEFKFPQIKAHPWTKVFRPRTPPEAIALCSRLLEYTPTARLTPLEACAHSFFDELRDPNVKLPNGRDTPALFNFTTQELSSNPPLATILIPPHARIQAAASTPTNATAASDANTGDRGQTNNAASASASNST
Sequence of human Fibroblast Growth Factor Receptor 1 (FGFR1), FGFR1 (gene 2260) (P11362 whole entry, looked up): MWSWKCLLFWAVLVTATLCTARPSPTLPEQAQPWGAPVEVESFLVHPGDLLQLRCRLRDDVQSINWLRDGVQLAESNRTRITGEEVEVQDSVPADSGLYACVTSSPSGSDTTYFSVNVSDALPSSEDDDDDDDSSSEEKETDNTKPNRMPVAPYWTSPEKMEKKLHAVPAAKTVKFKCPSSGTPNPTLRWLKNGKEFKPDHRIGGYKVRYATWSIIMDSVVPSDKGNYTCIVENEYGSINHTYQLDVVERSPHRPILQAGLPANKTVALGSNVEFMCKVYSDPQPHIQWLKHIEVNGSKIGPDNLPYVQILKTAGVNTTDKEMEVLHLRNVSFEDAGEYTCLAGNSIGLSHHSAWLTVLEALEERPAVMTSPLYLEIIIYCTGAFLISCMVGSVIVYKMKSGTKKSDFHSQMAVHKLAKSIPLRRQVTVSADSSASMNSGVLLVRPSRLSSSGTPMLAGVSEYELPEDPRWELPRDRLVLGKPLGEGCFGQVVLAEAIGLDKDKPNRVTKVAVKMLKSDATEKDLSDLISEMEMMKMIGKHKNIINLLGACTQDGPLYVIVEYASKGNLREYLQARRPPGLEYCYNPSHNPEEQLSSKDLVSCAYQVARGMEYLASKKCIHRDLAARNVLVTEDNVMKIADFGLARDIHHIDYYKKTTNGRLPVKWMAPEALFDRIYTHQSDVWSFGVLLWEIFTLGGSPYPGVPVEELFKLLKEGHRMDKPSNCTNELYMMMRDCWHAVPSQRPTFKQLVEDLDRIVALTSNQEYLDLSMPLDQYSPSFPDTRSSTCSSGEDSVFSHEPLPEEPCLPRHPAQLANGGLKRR
Sequence of Mitogen-activated protein kinase 3 (Homo sapiens) (P27361 whole entry, looked up): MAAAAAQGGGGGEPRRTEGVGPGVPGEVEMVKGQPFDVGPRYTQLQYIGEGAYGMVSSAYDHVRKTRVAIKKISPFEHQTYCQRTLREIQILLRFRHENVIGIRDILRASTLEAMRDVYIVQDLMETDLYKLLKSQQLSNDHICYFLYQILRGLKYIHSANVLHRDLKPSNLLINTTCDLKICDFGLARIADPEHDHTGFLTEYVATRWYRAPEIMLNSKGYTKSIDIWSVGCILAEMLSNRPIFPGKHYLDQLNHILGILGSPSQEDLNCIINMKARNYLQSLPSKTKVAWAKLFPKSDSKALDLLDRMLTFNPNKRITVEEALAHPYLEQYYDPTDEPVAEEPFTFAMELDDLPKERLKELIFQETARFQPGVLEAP
Sequence of Histone deacetylase 3 (Homo sapiens) (O15379 whole entry, looked up): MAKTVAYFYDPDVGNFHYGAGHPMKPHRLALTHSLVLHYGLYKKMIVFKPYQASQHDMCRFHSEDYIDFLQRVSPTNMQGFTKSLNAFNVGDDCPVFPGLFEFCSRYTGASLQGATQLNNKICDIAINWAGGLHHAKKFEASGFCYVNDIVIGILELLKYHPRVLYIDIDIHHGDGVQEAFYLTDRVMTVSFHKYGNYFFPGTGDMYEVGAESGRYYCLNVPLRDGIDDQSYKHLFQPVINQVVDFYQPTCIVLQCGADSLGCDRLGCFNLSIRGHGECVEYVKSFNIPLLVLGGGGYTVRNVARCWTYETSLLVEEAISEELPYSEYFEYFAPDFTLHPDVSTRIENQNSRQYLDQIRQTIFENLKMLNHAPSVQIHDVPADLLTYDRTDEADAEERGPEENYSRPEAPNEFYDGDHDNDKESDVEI
Sequence of human MET Proto-Oncogene, Receptor Tyrosine Kinase (MET), MET (gene 4233) (P08581 whole entry, looked up): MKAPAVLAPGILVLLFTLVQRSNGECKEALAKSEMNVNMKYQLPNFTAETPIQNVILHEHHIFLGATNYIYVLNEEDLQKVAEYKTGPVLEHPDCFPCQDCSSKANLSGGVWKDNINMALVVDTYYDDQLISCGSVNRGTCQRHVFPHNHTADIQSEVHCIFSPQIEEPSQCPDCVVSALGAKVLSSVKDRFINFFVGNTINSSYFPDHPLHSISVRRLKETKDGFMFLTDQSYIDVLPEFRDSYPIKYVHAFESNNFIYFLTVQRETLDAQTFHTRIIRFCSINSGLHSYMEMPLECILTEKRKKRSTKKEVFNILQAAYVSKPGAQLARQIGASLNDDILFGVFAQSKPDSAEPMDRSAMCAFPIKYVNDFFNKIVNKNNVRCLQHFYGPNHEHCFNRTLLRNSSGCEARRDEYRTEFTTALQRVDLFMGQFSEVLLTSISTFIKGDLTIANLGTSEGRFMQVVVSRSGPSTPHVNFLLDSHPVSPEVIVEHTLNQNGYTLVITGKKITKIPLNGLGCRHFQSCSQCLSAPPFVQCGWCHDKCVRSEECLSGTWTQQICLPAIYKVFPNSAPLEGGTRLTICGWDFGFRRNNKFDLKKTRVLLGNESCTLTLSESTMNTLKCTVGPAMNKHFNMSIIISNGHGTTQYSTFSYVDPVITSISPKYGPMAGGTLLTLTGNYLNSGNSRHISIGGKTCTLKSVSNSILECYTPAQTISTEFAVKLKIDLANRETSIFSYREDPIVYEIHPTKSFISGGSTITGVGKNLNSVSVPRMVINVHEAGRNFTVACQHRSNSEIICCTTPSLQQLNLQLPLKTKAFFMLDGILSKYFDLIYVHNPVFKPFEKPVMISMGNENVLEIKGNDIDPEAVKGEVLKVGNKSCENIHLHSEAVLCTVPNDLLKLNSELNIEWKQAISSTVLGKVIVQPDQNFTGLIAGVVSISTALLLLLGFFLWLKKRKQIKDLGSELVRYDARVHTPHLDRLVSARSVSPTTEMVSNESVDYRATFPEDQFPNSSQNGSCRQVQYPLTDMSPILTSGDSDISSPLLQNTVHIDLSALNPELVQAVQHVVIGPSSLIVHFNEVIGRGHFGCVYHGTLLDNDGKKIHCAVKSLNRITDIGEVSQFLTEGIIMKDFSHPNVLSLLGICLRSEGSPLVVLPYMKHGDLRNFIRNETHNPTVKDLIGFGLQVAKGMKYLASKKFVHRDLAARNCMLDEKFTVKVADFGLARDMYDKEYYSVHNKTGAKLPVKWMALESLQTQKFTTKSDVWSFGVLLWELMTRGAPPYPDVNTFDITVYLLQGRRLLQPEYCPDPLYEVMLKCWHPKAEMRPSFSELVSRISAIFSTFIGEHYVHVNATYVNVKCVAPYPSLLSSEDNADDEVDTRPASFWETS
Sequence of human MAP Kinase-Activated Protein Kinase 2 (MAPKAPK2), MAPKAPK2 (gene 9261) (P49137 whole entry, looked up): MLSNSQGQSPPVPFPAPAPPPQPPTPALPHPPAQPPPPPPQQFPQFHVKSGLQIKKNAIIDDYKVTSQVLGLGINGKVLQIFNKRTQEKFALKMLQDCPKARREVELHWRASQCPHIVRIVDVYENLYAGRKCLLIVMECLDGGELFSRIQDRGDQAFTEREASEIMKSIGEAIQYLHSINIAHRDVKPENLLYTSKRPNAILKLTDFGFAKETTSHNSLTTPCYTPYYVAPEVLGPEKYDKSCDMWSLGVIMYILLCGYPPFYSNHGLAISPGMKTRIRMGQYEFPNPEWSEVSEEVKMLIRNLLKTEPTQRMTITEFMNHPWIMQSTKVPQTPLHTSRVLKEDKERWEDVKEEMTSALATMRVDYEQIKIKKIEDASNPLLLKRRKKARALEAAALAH

O=C(O)C(F)(F)C(F)(F)C(F)(F)C(F)(F)C(F)(F)C(F)(F)C(F)(F)C(F)(F)F
outcome [1]: inactive | outcome [2]: inactive | outcome [3]: inactive | outcome [4]: inactive | outcome [5]: inactive | outcome [6]: inactive

C=CC(=O)NCNC(=O)C=C
outcome [2]: inactive

O=C(NC(=O)c1c(F)cccc1F)Nc1cc(Cl)c(OC(F)(F)C(F)F)c(Cl)c1
outcome [7]: inactive | outcome [1]: inactive

O=C(NC(=O)c1cc(F)c(F)cc1Cl)Nc1cc(F)ccc1N1CCC(C(=O)O)CC1
outcome [4]: inactive

Cc1cc(O)ccc1Cl
outcome [4]: inactive

COc1ccc(O)c(C(C)(C)C)c1
outcome [4]: inactive

Cc1ccc(O)c(C)c1
outcome [4]: inactive | outcome [6]: inactive

C=CC(N)=O
outcome [4]: inactive

Nn1cnnc1
outcome [8]: inactive

CCOCCOC(C)=O
outcome [9]: inactive | outcome [10]: inactive

CCNc1nc(NC(C)C)nc(SC)n1
outcome [11]: inactive

ClC1=C(Cl)[C@]2(Cl)[C@@H]3[C@@H](Cl)[C@H]4O[C@H]4[C@@H]3C1(Cl)C2(Cl)Cl
outcome [12]: inactive

C1CC2OC2CC1C1CO1 (centres undefined)
outcome [4]: inactive

Clc1ccc(Cl)cc1
outcome [4]: inactive

O=NN(c1ccccc1)c1ccccc1
outcome [13]: inactive

O=S(=O)(O)C(F)(F)C(F)(F)C(F)(F)C(F)(F)C(F)(F)C(F)(F)F
outcome [2]: inactive | outcome [9]: inactive | outcome [5]: inactive | outcome [14]: inactive | outcome [11]: inactive | outcome [12]: inactive | outcome [10]: inactive

CC(C)C(=O)OCC(C)(C)C(OC(=O)C(C)C)C(C)C (centres undefined)
outcome [4]: inactive | outcome [14]: inactive | outcome [15]: inactive | outcome [12]: inactive | outcome [10]: inactive

CC(C)(c1ccccc1)c1ccc(O)cc1
AC50 [13]: 10.5 µM (active)

Cc1cccc(C)c1N
outcome [12]: inactive

Cc1ccccc1O
outcome [4]: inactive

Cc1ccccc1[N+](=O)[O-]
outcome [4]: inactive | outcome [6]: inactive

Clc1ccc(C(c2ccccc2Cl)C(Cl)(Cl)Cl)cc1 (centres undefined)
outcome [2]: inactive | outcome [14]: inactive

Cc1cc2c3c(c1)C(c1ccccc1)=N[C@@H](NC(=O)c1ccncc1)C(=O)N3CC2
outcome [2]: inactive | outcome [14]: inactive

O=C(O)C(F)(F)C(F)(F)C(F)(F)C(F)(F)C(F)(F)F
outcome [8]: inactive | outcome [14]: inactive | outcome [15]: inactive

CC#Cc1cc(C)nc(Nc2ccccc2)n1
outcome [12]: inactive

CCOP(=S)(OCC)SCSC(C)(C)C
outcome [8]: inactive
